Results on 43 compounds are retold here after PubChem BioAssay (NCATS).

For experiment [1], the target named is Aldehyde dehydrogenase, mitochondrial (Homo sapiens) (UniProt P05091). Put plainly: qHTS for Inhibitors of the Aldehyde Dehydrogenase Family (ALDH2) Primary screen (AID 2061308). Note: nearly all actives have a fitted effect of over 55% in size. Background: qHTS replaces the single test concentration by a dilution series.
The target in experiment [2] is Retinaldehyde dehydrogenase 3 (Homo sapiens) (UniProt P47895). Nature of the experiment: qHTS for Inhibitors of the Aldehyde Dehydrogenase Family (ALDH1A3) Primary screen (AID 2061315).

Records with an inconclusive call do not appear. Where a call stands in place of a potency, no number is given. The source made the active and inactive calls. Calls come from the whole dose curve; as a rule, active = well fitted curve in the direction sought with a large enough effect; inconclusive = small, poorly fitted or top-dose-only effect, or another doubt; inactive = no such curve, though single readings can be large; an effect the other way counts as inactive or inconclusive.

Turning to `CCOc1ccc(C(=O)Oc2ccc(-c3nc4ccccc4[nH]3)cc2)cc1`, the Potency entry in experiment [1] and in experiment [2] was “inactive” in each case.
For `COc1ccc(CC(=O)Nc2nc(-c3ccc4c(c3)CCN4C(=O)c3ccccc3C)c(C)s2)cc1`, the Potency result in experiment [1] and in experiment [2] was “inactive” each time.
Consider `O=C(Nc1ccc(Cl)c(C(F)(F)F)c1)Nc1nnc(-c2cccnc2)s1`, for which the Potency entry in experiment [1] and in experiment [2] was “inactive” each time.
As to `COc1ccc2nc(-c3ccc(F)cc3Cl)sc2c1`, the Potency result in experiment [1] and in experiment [2] was “inactive” each time.
Consider `O=[S+]([O-])(Nc1ccc(C2CCNCC2)cc1)c1ccc(NCc2ccc(Cl)cc2O)cc1`, for which the Potency result in experiment [1] and in experiment [2] was “inactive” each time.
Take `Cc1ccc(-c2cc(C(=O)Nc3cccc(Cl)c3)c3ccccc3n2)cc1C`: the Potency result in experiment [1] and in experiment [2] was “inactive” in each case.
`CC(C)Nc1oc(-c2cccc3ccccc23)nc1C#N`: the Potency result in experiment [1] and in experiment [2] was “inactive” each time.
With `COc1ccc(OC)c(-c2nnc3n2N=C(c2ccc(OC)c(OC)c2)CS3)c1`, the Potency entry in experiment [1] and in experiment [2] was “inactive” each time.
For `O=C1CCCC2=C1C(c1[nH]ncc1Cl)N=C(Nc1nc3c(Cl)cccc3o1)N2` (stereo unspecified), the Potency result in experiment [1] and in experiment [2] was “inactive” each time.
As to `C=C1C(=O)O[C@@H]2/C=C(\C)CC/C=C(/C=O)[C@H](OC)[C@@H](OC(=O)C(C)C)[C@@H]12`, the Potency result in experiment [1] and in experiment [2] was “inactive” each time.
Regarding `COc1cccc(-c2nnc3n2N=C(c2ccccc2OC)CS3)c1`, the Potency entry in experiment [1] and in experiment [2] was “inactive” throughout.
For the compound `O=S(=O)(Nc1ccc(C2CCNCC2)cc1)c1ccc(NCc2cccc(Cl)c2O)cc1`, the Potency result in experiment [1] and in experiment [2] was “inactive” each time.
With `CCC(=O)NC(c1cc(Cl)c2cccnc2c1O)C(C)C` (stereo unspecified), the Potency entry in experiment [1] and in experiment [2] was “inactive” throughout.
On to `COc1cc(-c2ccc3ncnc(NCCc4cnc[nH]4)c3c2)cc(OC)c1OC`, for which the Potency result in experiment [1] and in experiment [2] was “inactive” in each case.
Take `CNC(=O)c1cnn2c(C)cc(C)nc12`: the Potency entry in experiment [1] and in experiment [2] was “inactive” in each case.
With `Cc1cc(NC(=O)Nc2nnc(-c3cccnc3)s2)ccc1F`, the Potency result in experiment [1] and in experiment [2] was “inactive” in each case.
Consider `Cc1cc(CNc2ncnc3ccc(-c4ccc5c(c4)OCO5)cc23)c(C)o1`, for which the Potency entry in experiment [1] and in experiment [2] was “inactive” each time.
In the case of `O=C(OCC#CCSc1nnc(-c2ccccc2F)o1)c1ccc(F)cc1`, the Potency entry in experiment [1] and in experiment [2] was “inactive” throughout.
As to `CCCn1c(-c2ccc(F)cc2)nc2c(NC(C)CCCN(CC)CC)nc(C)nc21` (stereo unspecified), the Potency entry in experiment [1] and in experiment [2] was “inactive” each time.
For the compound `Cc1cccc(-c2nnc(C)n2CCCn2ccnc2)c1[N+](=O)[O-]`, the Potency entry in experiment [1] and in experiment [2] was “inactive” each time.
As to `CC(C)(C)CNc1ncnc2ccc(-c3ccc(C(=O)O)o3)cc12`, the Potency result in experiment [1] and in experiment [2] was “inactive” in each case.
As for `Cc1cccc(C)c1-n1c(SCC(=O)Nc2ccc(F)cc2)nnc1-c1cccc([S+](=O)([O-])N2CCCC2)c1`, the Potency entry in experiment [1] and in experiment [2] was “inactive” throughout.
As for `Fc1cccc(-c2nc3ccccc3s2)c1`, the Potency entry in experiment [1] and in experiment [2] was “inactive” in each case.
Turning to `COc1ccc(Cn2ncc3c4sc(C)cc4n(C)c3c2=O)cc1F`, the Potency result in experiment [1] and in experiment [2] was “inactive” throughout.
Turning to `Cc1ccc(S(=O)(=O)Nc2ccccc2C(=O)Nc2cccc(-c3ccccc3)c2)cc1`, the Potency entry in experiment [1] and in experiment [2] was “inactive” in each case.
Turning to `c1csc(CNc2ncnc3ccc(-c4ccc5c(c4)OCO5)cc23)n1`, the Potency entry in experiment [1] and in experiment [2] was “inactive” throughout.
Regarding `CC(=O)Nc1sc2cnccc2c1-c1nc2ccccc2s1`, the Potency entry in experiment [1] and in experiment [2] was “inactive” in each case.
Take `Cc1cc(C)nc(NC(=S)N2CCN(c3nccc4ccsc34)CC2)c1`: the Potency entry in experiment [1] and in experiment [2] was “inactive” throughout.
Consider `COc1ccc(C(=O)N(Cc2ccccc2)Cc2ccccc2)c(O)c1`, for which the Potency entry in experiment [1] and in experiment [2] was “inactive” each time.
Turning to `CC/C(C)=C/C(=O)OC1C(OC2(C)CCC3C(C4C(C)CCC42)C3(C)C)OC(C)C(O)C1O` (stereo unspecified), the Potency entry in experiment [1] and in experiment [2] was “inactive” each time.
With `Fc1ccccc1-c1nc(NCc2ccc(-c3cccnc3)cc2)c2ccccc2n1`, the Potency entry in experiment [1] and in experiment [2] was “inactive” throughout.
Turning to `O=S(=O)(c1ccc2c(c1)OCCO2)N1CCN(S(=O)(=O)c2ccc(Cl)cc2F)CC1`, the Potency result in experiment [1] and in experiment [2] was “inactive” throughout.
In the case of `FC(F)(F)c1cccc(N2CCN(C(=S)Nc3cccnc3)CC2)c1`, the Potency entry in experiment [1] and in experiment [2] was “inactive” in each case.
Consider `C/C=C1\[C@H](O[C@@H]2O[C@H](CO)[C@@H](O)[C@H](O)[C@H]2O)OC=C(C(=O)OCCc2ccc(O)cc2)[C@H]1CC(=O)OCCc1ccc(O)cc1`, for which the Potency result in experiment [1] and in experiment [2] was “inactive” throughout.
Take `CCOC(=O)c1nn(-c2ccccc2)c(=O)c2c(N)sc(C)c12`: the Potency result in experiment [1] and in experiment [2] was “inactive” each time.
Consider `O=C1Nc2ccccc2/C1=C\c1cc(Br)c(O)c(Br)c1`, for which the Potency entry in experiment [1] and in experiment [2] was “inactive” throughout.
Turning to `Fc1cc(F)cc(Nc2nc(Cl)nc(NC3CCCC3)n2)c1`, the Potency result in experiment [1] and in experiment [2] was “inactive” in each case.
As for `CC(C)C1CCC(C(=O)Nc2ccc(S(=O)(=O)Nc3nccs3)cc2)CC1` (stereo unspecified), the Potency result in experiment [1] and in experiment [2] was “inactive” each time.
For the compound `O=C1CCc2cc(S(=O)(=O)Nc3ccc(Cl)cc3)ccc2N1`, the Potency result in experiment [1] and in experiment [2] was “inactive” in each case.
As to `Cc1nc(NCCO)c2nc(-c3ccccc3)n(CCCN(C)C)c2n1`, the Potency result in experiment [1] and in experiment [2] was “inactive” throughout.
`COc1ccc(C2Nc3cccc(OC)c3C(=O)N2Cc2ccco2)cc1COc1c(C)cc(NC(C)=O)cc1C` (stereo unspecified): the Potency result in experiment [1] and in experiment [2] was “inactive” throughout.
In the case of `Cc1ccc(-c2ccc(=O)n(CC(=O)NCCc3ncc[nH]3)n2)cc1`, the Potency result in experiment [1] and in experiment [2] was “inactive” in each case.
Turning to `COCCN(CCOC)c1nc(C)nc2c1nc(-c1ccccc1)n2CCCN1CCCCC1C` (stereo unspecified), the Potency entry in experiment [1] and in experiment [2] was “inactive” each time.
